# According to PubChem BioAssay:
# Assay: small molecules captured by biotinylated probe aFSTL3 – biochemical, small-molecule microarray, fluorescence 635/667, stem cell growth factor project, primary screen (AID 1064);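 further: measures binding of the biotinylated anti-FSTL3 antibody to printed compounds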
# Conditions: higher = more signal
row,Structure (SMILES),composite z-score
1,O=c1cccc(CCc2ccccc2)o1,-0.587
2,COc1ccc([Si](C)(C)[C@H]2[C@H](CCn3cc(CCO)nn3)O[C@@]3(C(=O)N(Cc4ccc(N5CCOC5=O)cc4)c4ccccc43)[C@@H]2C)cc1,0.102
3,C=CC[C@@H](OC(=O)Nc1ccc(OC)cc1)c1ccc(O)c2ccccc12,-0.316
4,CC(c1ccccc1)C(O)C1C=CC2C(=O)NC(=O)C2N1Nc1ccccn1 (stereo unspecified),0.166
5,CC(C)CNC(=O)[C@@H]1c2ccccc2C(=O)N(Cc2cc(C(F)(F)F)cc(C(F)(F)F)c2)[C@H]1c1ccc(CO)cc1,0.491
6,C[C@]1(C(=O)NCc2ccccc2)c2ccccc2C(=O)N(Cc2cc(F)cc(C(F)(F)F)c2)[C@H]1c1ccc(CO)cc1,0.46
7,O=C1O[C@H](c2ccccc2)[C@H](c2ccccc2)N2[C@H]1[C@@H](C(=O)Nc1nc3ccccc3s1)[C@]1(C(=O)Nc3ccccc31)[C@H]2c1ccc(O)cc1,-0.423
8,CN(C)CCCNC(=O)[C@@]1(Cc2ccccc2I)c2ccccc2C(=O)N(Cc2ccccc2C(F)(F)F)[C@H]1c1ccc(CO)cc1,0.459
9,CCCCCN1CC=CC23O[C@@H]4C=CCOC(=O)[C@@H]4[C@H]2C(=O)N(CCCO)[C@@H]3C1=O (stereo partly specified),-0.295
10,C=C(CCCC)/C(=C/C[C@H](OC(C)=O)c1ccc(CO)o1)c1cnc2ccccc2c1,-0.472
11,CC(C)NC(=O)[C@@]1(Cc2ccccc2I)c2ccccc2C(=O)N(Cc2ccccc2)[C@H]1c1ccc(CO)cc1,0.0478
12,O=C1C2C=CC(C(O)c3ccc(B(O)O)cc3)N(Nc3ccccc3)C2C(=O)N1c1ccccc1 (stereo unspecified),0.72
13,O=C1C[C@]2(c3ccc([N+](=O)[O-])cc3)C(=O)N(CC(F)(F)F)c3cc(CO)ccc3[C@H]2N1CC12CC3CC(CC(C3)C1)C2,-0.127
14,N#Cc1ccc(NN2C(C(O)c3cccs3)C=CC3C(=O)N(c4ccccc4)C(=O)C32)cc1 (stereo unspecified),0.106
15,COCCOC(=O)N1C(=O)[C@@]2(c3cc(C#CCNC(N)=O)ccc31)[C@H](C(=O)N1CCc3cc(OC)c(OC)cc3C1)[C@H]1C(=O)O[C@H](c3ccccc3)[C@H](c3ccccc3)N1[C@@H]2c1ccc(OCCO)cc1,-0.222
16,CC(=O)Nc1cc(Br)ccc1C(=O)O,-0.135
17,C=CCOC(=O)[C@@H]1[C@H]2C(=O)O[C@H](c3ccccc3)[C@H](c3ccccc3)N2[C@H](c2ccc(OCCOC(=O)[C@@H]3C[C@@H]4C(=O)N[C@@H](Cc5ccccc5)C(=O)N4[C@@H]3c3cccc(OCCO)c3)cc2)[C@@]12C(=O)Nc1ccc(I)cc12,0.224
18,[N-]=[N+]=NCc1ccccc1C[C@]1(C(=O)O)N=C(c2ccc(OCCCO)cc2)O[C@H]1c1ccccc1CN=[N+]=[N-],-0.0279

row,Structure (SMILES),composite z-score
1,NCCCCCNC(=O)[C@H]1C[C@H]2C(=O)NCC(=O)N2[C@H]1c1cccc(OCCO)c1,0.257
2,COc1cc2c(cc1OC)CN(C(=O)[C@@H]1[C@H]3C(=O)O[C@H](c4ccccc4)[C@H](c4ccccc4)N3[C@H](c3ccccc3OCCO)[C@@]13C(=O)Nc1ccc(C#CCNC(N)=O)cc13)CC2,0.309
3,C=C(COC)C(=O)CC[C@H](OC(C)=O)c1cccc(OCCO)c1,-0.0206
4,CCOC(=O)C[C@H]1[C@H](OC(=O)Cc2ccc3c(c2)OCO3)[C@@H](NC(=O)C2CCCCC2)c2cc(OCCCO)ccc2N1C(=O)Cc1ccc(OC)cc1,-0.397
5,COCCOC(=O)N1C(=O)[C@@]2(c3cc(C#CCNC(N)=O)ccc31)[C@H](c1ccc(OCCO)cc1)N1[C@H](c3ccccc3)[C@H](c3ccccc3)OC(=O)[C@H]1[C@@H]2C(=O)N1CCc2cc(OC)c(OC)cc2C1,0.187
6,COCCOC(=O)N1C(=O)[C@@]2(c3cc(C#CC4(O)CCCCCC4)ccc31)[C@H](C(=O)N1CCCCCCC1)[C@H]1C(=O)O[C@H](c3ccccc3)[C@H](c3ccccc3)N1[C@@H]2c1ccccc1OCCO,2.49
7,C=C(COC)/C(=C/C[C@H](OC(=O)c1ccncc1)c1cccc(OCCO)c1)c1cc(C(=O)OC)ccc1OC,-0.282
8,COc1c(C)cc(-c2cc3c(c(-c4ccc(Oc5ccccc5)cc4)n2)[Si](C(C)C)(C(C)C)OC3)cc1C,-0.128
9,CCOC(=O)C1=CCC(c2ccc(C#N)cc2)N(S(=O)(=O)c2ccc(C)cc2)C1 (stereo unspecified),0.657
10,CCOC(=O)C1=C[C@@H](C(C)C)N(S(=O)(=O)c2ccc(C)cc2)[C@H]1c1ccc(C(C)C)cc1,-0.462
11,CCOC(=O)C1=CCC(C(C)(C)C)N(S(=O)(=O)c2ccc(C)cc2)C1 (stereo unspecified),-0.735
12,CCCCC=C[C@@H](NC(=O)c1ccco1)c1ccccc1,-0.0252
13,CC(C)(C)N1CC=CC23O[C@@H]4C=CCOC(=O)[C@@H]4[C@H]2C(=O)N(CCCCCO)[C@@H]3C1=O (stereo partly specified),0.469
14,O=C1C=CC(=O)[C@@H]2CC(COc3ccccc3)=C3[C@@H](CCc4ccccc4)OB(O)C[C@@H]3[C@H]12,0.232
15,Cc1ccccc1C(O)C1C=CC2C(=O)N(C)C(=O)C2N1N1CCCCC1 (stereo unspecified),0.363
16,CCOC(=O)C[C@H]1[C@H](OC(=O)c2ccc(C(=O)c3ccccc3)cc2)[C@@H](NC(=O)C2CCCCC2)c2cc(OCCCO)ccc2N1C(=O)c1ccccc1,-0.379
17,Cc1ccc(S[C@]2(C(=O)NCC(C)C)CC(=O)N(Cc3ccccc3Cl)[C@@H]2c2ccc(CO)cc2)cc1,1.27
18,COc1cccc(C(=O)O[C@H]2CC[C@]3(C)C4=C(CCC3C2(C)C)[C@]2(C)CC[C@H]([C@H](C)CCCC(C)C)[C@@]2(C)CC4)c1 (stereo partly specified),-0.526
